Assay results as given in PubChem BioAssay (NCATS).
Results filed as inconclusive are left out. Entries that show only a call come without a potency. Calls of active or inactive are those of the source. The call rests on the fitted dose curve; in most records, active means well fitted inhibition curve with a large enough effect; inconclusive means small, poorly fitted or top-dose-only effect; inactive means flat fitted curve, though single readings scatter.

Each compound was assayed against Calcium and integrin-binding protein 1 (Homo sapiens) (UniProt Q99828) (assay: Primary qHTS for Identification of Calcium Integrin Binding Protein 1 (CIB1) Competitor (AID 1508620; further: top concentration of the series differs between compounds)). Settings: CIB1-GST / FITC-alphaIIb peptide fluorescence polarization; series mostly up to 114 µM.
Calcium and integrin-binding protein 1 (Homo sapiens), sequence (Q99828 whole entry, looked up): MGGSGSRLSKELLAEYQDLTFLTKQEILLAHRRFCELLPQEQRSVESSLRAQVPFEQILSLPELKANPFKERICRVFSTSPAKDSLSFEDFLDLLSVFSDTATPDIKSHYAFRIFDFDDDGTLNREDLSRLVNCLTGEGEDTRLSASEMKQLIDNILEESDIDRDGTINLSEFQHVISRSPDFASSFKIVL
How it was run: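 Fluorescence polarization competition: GST-tagged CIB1 (1 uM final) preincubated with compound 15 min at room temperature, then FITC-labelled alphaIIb peptide (100 nM final) added. After 15 min at room temperature, polarization read at Ex 480/Em 540.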

Structure (SMILES) | Potency
FC(F)(F)c1ccc(CSc2nc3ncc(Br)cc3[nH]2)cc1 | inactive
Cc1ccc(-c2ccc(CNc3nc(-c4ccccc4C(C)C)nc4ccccc34)cc2)cn1 | inactive
O=C(/C=C/c1ccc(C(F)(F)F)cc1)Nc1cccc([S+](=O)([O-])Nc2ccccc2F)c1 | inactive
COc1cccc(C2=Nn3c(nnc3-c3cccc(OC)c3OC)SC2)c1 | inactive
O=C(NCCc1nc2ccccc2n1CCO)C1CCCCC1 | inactive
O=C1CCCC2=C1C(c1cccnc1Cl)N=C(Nc1nc3ccccc3o1)N2 (configuration not stated) | inactive
FC(F)(F)c1cnc(N2CCN(C(=S)Nc3cc(Cl)ccn3)CC2)c(Cl)c1 | inactive
Cn1c2cc(Br)sc2c2cnn(Cc3ccc(F)cc3)c(=O)c21 | inactive
O=S(=O)(Nc1ccc2ccccc2c1)c1ccc(NCc2ccc(Br)cc2O)cc1 | inactive
COc1cccc(C2c3c(ncn(Cc4cccs4)c3=N)Oc3ccc4ccccc4c32)c1 (configuration not stated) | inactive
O=C(Nc1ccc(-c2nc3ccccc3[nH]2)cc1)c1ccc2cc[nH]c2c1 | inactive
Cc1ccc(NS(=O)(=O)c2ccc3c(c2)CCCC(=O)N3)cc1C | inactive
COc1cccc(CNc2ccc(S(=O)(=O)Nc3nccs3)cc2)c1 | inactive
O=C1c2ccccc2C(=O)N1c1ccccn1 | inactive
O=C(OCC#CCSc1nnc(-c2cccc3ccccc23)o1)c1cccc2[nH]ccc12 | inactive
CC(C)(C)OC(=O)N1CCN(c2ccc(OCc3ccc(-c4ccc(C#N)cc4)o3)cc2)CC1 | inactive
COc1ccc2cc3cc(C(=O)Nc4ccc(F)cc4)sc3nc2c1 | inactive
